Measured values published in PubChem BioAssay AID652071 (NMMLSC, 2013).
Calls of active or inactive are those of the source. The rule behind the calls is not given here.

Experiment: yeast cytosolic pH changes via V-ATPase – S. cerevisiae, pHLuorin, powder set 4, dose response (AID 652071)
Conditions: S. cerevisiae pHLuorin cytosolic pH fluorescence; series mostly up to 100 µM

Row | SMILES | outcome
1 | CN1CCN(c2ccccc2NC(=O)c2cccc(C(F)(F)F)c2)CC1 | inactive
2 | CC(=O)N1CCN(c2ccccc2NC(=O)c2ccc(C(N)=O)o2)CC1 | inactive
3 | CN(C)Cc1cccc(C(=O)Nc2ccccc2N2CCN(C)CC2)c1 | inactive
4 | CC(=O)N1CCN(c2ccccc2NC(=O)c2cncc(C)n2)CC1 | inactive
5 | CN1CCN(c2ccccc2NC(=O)c2ccc(Br)o2)CC1 | inactive
6 | CN1CCN(c2ccccc2NC(=O)c2cccc(CC#N)c2)CC1 | inactive
7 | O=C(Nc1ccccc1N1CCCCC1)c1ccc(Br)o1 | inactive
8 | CC(=O)N1CCN(c2ccccc2NC(=O)c2cccc(CS(C)(=O)=O)c2)CC1 | inactive
9 | Cc1cncc(C(=O)Nc2ccccc2N2CCCCC2)n1 | inactive
10 | CN(C)Cc1ccc(C(=O)Nc2ccccc2N2CCN(C)CC2)o1 | inactive
11 | CS(=O)(=O)c1ccc(C(=O)Nc2ccccc2N2CCCCC2)o1 | inactive
12 | CN1CCN(c2ccccc2NC(=O)c2cc(C(F)(F)F)ccn2)CC1 | inactive
13 | O=C(Nc1ccccc1N1CCCCC1)c1ccc(Cl)o1 | inactive
14 | CN1CCN(c2ccccc2NC(=O)c2cccc(C(F)(F)F)n2)CC1 | inactive
15 | N#CCc1cccc(C(=O)N2CCN(c3nc4ccc(F)cc4s3)CC2)c1 | inactive
